The results in this text go back to PubChem BioAssay (NCI).

Test systems include NCI-H23 lung; NCI-H522 lung; 786-0 renal; MDA-MB-231 breast; UACC-62 melanoma; LOX IMVI melanoma; CCRF-CEM leukemia; MOLT-4 leukemia; SR leukemia; OVCAR-8 ovarian; OVCAR-5 ovarian; OVCAR-4 ovarian; SK-OV-3 ovarian; IGROV1 ovarian; HS 578T breast; T-47D breast; SW-620 colon; MCF7 breast; HCT-116 colon; KM12 colon.
Holding throughout (assay): NCI-60 one-dose screen, 48 h (100 = growth as untreated, 0 = no growth, -100 = all killed)
Common to all, as to details: 10 µM

This is part of a sample that, as a whole, favours compounds with a hit. Of some 83,000 tested, about 20% had one in any assay.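 Growth was measured after 48 h exposure to one concentration of compound in 96-well plates. Values under 10 count as active.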 Unmarked numbers belong to inactive results. Active and inactive are the calls of the source.

For `C=C1[C@@H](C)C2[C@H](Cc3ccccc3)NC(=O)[C@]23[C@H](OC(C)=O)/C=C/[C@@](C)(O)C(=O)[C@@H](C)C/C=C/[C@H]3[C@@H]1O` (stereo not given in full), the growth in the assay on NCI-H23 lung was 69.8%; in the assay on NCI-H522 lung it was 22.3%; in the assay on 786-0 renal, 28.8%; with MDA-MB-231 breast it was 33%; in the assay on UACC-62 melanoma it was 84.5%; in the assay on LOX IMVI melanoma, 1.65% (active). Moreover, the growth is 48.7% in the assay with CCRF-CEM leukemia; 62.3% with MOLT-4 leukemia; 43.2% in the assay with SR leukemia; 74.6% in the assay on OVCAR-8 ovarian; 96.1% with OVCAR-5 ovarian; 34.7% with OVCAR-4 ovarian. The growth was 15.1% in the assay with SK-OV-3 ovarian; 8.46% (active) with IGROV1 ovarian; 9.13% (active) in the assay with HS 578T breast; 81.6% in the assay on T-47D breast; 77.2% in the assay with SW-620 colon; 23.3% in the assay with MCF7 breast. Further, the growth in the assay with HCT-116 colon was 44.4%; in the assay with KM12 colon it was 62.7%.

`CC1=C[C@H]2O[C@@H]3C[C@@H](O)[C@](C)([C@@]2(C)CC1)[C@@]31CO1`: the growth is 28.4% in the assay with NCI-H23 lung; 31% in the assay with NCI-H522 lung; 24.1% in the assay on 786-0 renal; 42.4% with MDA-MB-231 breast; 44.5% with UACC-62 melanoma; 13.6% in the assay with LOX IMVI melanoma. Besides, the growth in the assay with CCRF-CEM leukemia is 13.8%; with MOLT-4 leukemia it was 9.97% (active); in the assay on SR leukemia it was 18.1%; in the assay with OVCAR-8 ovarian, 27.7%; with OVCAR-5 ovarian, 78.9%; in the assay on OVCAR-4 ovarian, 32%. Besides, the growth in the assay with SK-OV-3 ovarian is 22.9%; in the assay on IGROV1 ovarian, 28.3%; in the assay on HS 578T breast it was 37.8%; with T-47D breast, 29.6%; with SW-620 colon it was 24%; with MCF7 breast, 17.6%. The figures for the growth in the assay on HCT-116 colon and in the assay with KM12 colon were 7.52% (active) and 26.1%, respectively.

Turning to `N#Cc1nc(-c2ccccc2)oc1N1CCC(S(=O)(=O)F)CC1`, the growth in the assay on NCI-H23 lung is 99.2%; with NCI-H522 lung it was 93.9%; in the assay on 786-0 renal, 81.5%; with MDA-MB-231 breast, 98.7%; in the assay on UACC-62 melanoma it was 98.1%; in the assay on LOX IMVI melanoma it was 104%. The growth is 100% in the assay on CCRF-CEM leukemia; 94.3% in the assay on MOLT-4 leukemia; 83.4% with SR leukemia; 94.3% in the assay with OVCAR-8 ovarian; 104% with OVCAR-5 ovarian; 101% in the assay on OVCAR-4 ovarian. The growth with SK-OV-3 ovarian is 107%; in the assay with IGROV1 ovarian, 103%; in the assay with HS 578T breast, 98.5%; in the assay on T-47D breast, 106%; with SW-620 colon, 103%; in the assay with MCF7 breast, 98.2%. Moreover, the growth in the assay with HCT-116 colon was 101%; with KM12 colon, 97.1%.

Consider `CC1=C[C@H]2O[C@@H]3C[C@H]4OC(=O)/C=C\C=C\[C@H]([C@@H](C)O)OCC[C@@H](C)[C@H](O)C(=O)OC[C@@]2(CC1)[C@]4(C)[C@]31CO1`, for which the growth in the assay with NCI-H23 lung was -36.6% (active); with NCI-H522 lung, -43.4% (active); in the assay on 786-0 renal it was -43.3% (active); with MDA-MB-231 breast, -25.2% (active); in the assay with UACC-62 melanoma, -66.6% (active); in the assay with LOX IMVI melanoma, -79% (active). For the same molecule, the growth was -7.82% (active) in the assay with CCRF-CEM leukemia; -19.2% (active) with MOLT-4 leukemia; -10.5% (active) in the assay on SR leukemia; -12.8% (active) with OVCAR-8 ovarian; -16.8% (active) in the assay on OVCAR-5 ovarian; -19% (active) with OVCAR-4 ovarian. The growth is -18.6% (active) in the assay with SK-OV-3 ovarian; -13.4% (active) with IGROV1 ovarian; -6.56% (active) in the assay with HS 578T breast; -19% (active) in the assay on T-47D breast; 0.381% (active) with SW-620 colon; -7.85% (active) in the assay with MCF7 breast. Besides, the growth with HCT-116 colon is -27.7% (active); with KM12 colon, 4.84% (active).

As to `CC1=C(CN(O)C(N)=O)C2=C(C)C3(CC3)[C@@](C)(O)C(=O)C2=C1`, the growth in the assay with NCI-H23 lung is -28.5% (active); in the assay on NCI-H522 lung, 0.934% (active); with 786-0 renal, -5.47% (active); in the assay on MDA-MB-231 breast, 6.59% (active); with UACC-62 melanoma, -19.7% (active); in the assay with LOX IMVI melanoma it was -27.6% (active). Besides, the growth is 94.7% with CCRF-CEM leukemia; 104% in the assay with MOLT-4 leukemia; 67.6% in the assay with SR leukemia; 1.75% (active) with OVCAR-8 ovarian; 17.5% in the assay on OVCAR-5 ovarian; -0.96% (active) in the assay on OVCAR-4 ovarian. In addition, the growth in the assay with SK-OV-3 ovarian was -16.3% (active); in the assay on IGROV1 ovarian, 11.1%; in the assay on HS 578T breast, -16.8% (active); in the assay with T-47D breast it was -3.77% (active); in the assay with SW-620 colon, 86%; in the assay on MCF7 breast, 9.79% (active). The growth in the assay on HCT-116 colon was 4.72% (active); in the assay on KM12 colon, 3.43% (active).

Take `O=C(CCCc1ccc(N(CCCl)CCCl)cc1)OCc1ccccc1`: the growth is 89.3% in the assay on NCI-H23 lung; 84.3% in the assay on NCI-H522 lung; 99% in the assay on 786-0 renal; 103% with MDA-MB-231 breast; 77.8% in the assay with UACC-62 melanoma; 77.2% with LOX IMVI melanoma. In addition, the growth in the assay on CCRF-CEM leukemia was 82.1%; in the assay with MOLT-4 leukemia, 76.7%; in the assay on SR leukemia it was 42.2%; with OVCAR-8 ovarian it was 89.7%; in the assay with OVCAR-5 ovarian, 117%; in the assay with OVCAR-4 ovarian, 105%. Besides, the growth in the assay on SK-OV-3 ovarian was 108%; with IGROV1 ovarian, 87.8%; in the assay on HS 578T breast, 114%; in the assay on T-47D breast it was 75.6%; with SW-620 colon it was 91.1%; in the assay with MCF7 breast, 81.8%. The results for the growth in the assay with HCT-116 colon and in the assay with KM12 colon were 92.7% and 99.7%, respectively.

As for `N#Cc1c(-n2c(Br)c(Br)c3cc(Br)ccc32)[nH]c2c(Br)cc(Br)cc12`, the growth in the assay on NCI-H23 lung was -36.4% (active); in the assay with NCI-H522 lung, -14.8% (active); in the assay on 786-0 renal it was -19.1% (active); with MDA-MB-231 breast, -2.11% (active); with UACC-62 melanoma it was -30.8% (active); with LOX IMVI melanoma, -25.2% (active). For the same molecule, the growth with CCRF-CEM leukemia was 13.2%; in the assay with MOLT-4 leukemia, 2.02% (active); in the assay with SR leukemia, 0.987% (active); with OVCAR-8 ovarian, 1.23% (active); in the assay with OVCAR-5 ovarian it was 33%; with OVCAR-4 ovarian it was 20.4%. For the same molecule, the growth in the assay with SK-OV-3 ovarian is -44.3% (active); with IGROV1 ovarian it was 25.4%; in the assay on HS 578T breast, -6.84% (active); in the assay on T-47D breast it was -13% (active); with SW-620 colon, 4.15% (active); in the assay with MCF7 breast, -13.6% (active). For the same molecule, the growth is -66.1% (active) in the assay on HCT-116 colon and -19.4% (active) in the assay on KM12 colon.
